KKLEB cytotox – cytotoxicity in KKLEB CF airway cells, primary screen, cytotoxicity control for CF NF-kB inhibitor project, cell-based, uHTS, fluorescence assay plates; KKLEB CF airway cells viability, ATPlite luminescence, overnight; hits give low values; cells stimulated with P. aeruginosa culture filtrate; activity change (cytotoxicity), % at 5 µM; hit rate 0.36% among 360,000;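 active = corrected activity change at or below -50% at 5 µM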
Peg3 promoter – Peg3 promoter-driven luciferase inhibitors, primary screen, cell-based, HeLa, luciferase luminescence; HeLa PEG-Prom luciferase reporter, overnight; inhibition, % at 20 µM; hit rate 1.7% among 360,000; AID 588405, 2011;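 active = inhibition of at least 50% at 20 µM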
TWEAK Fn14 block – inhibitors of TWEAK-Fn14 signaling, primary screen, luciferase reporter cells, uHTS | inhibition, % at 10 µM | TWEAK-stimulated Fn14 reporter cells, luciferase luminescence, 8 h | hit rate 2% among 360,000; in the data active = inhibition above about 50%
HIF-2a inh – HIF-2a reporter inhibitors, primary screen, luminescence, 786-0 RCC cells. inhibition, % at 18.8 µM. 786-0 RCC cells HIF-2a reporter, luciferase luminescence, overnight. hit rate 0.72% among 360,000;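 active = inhibition of the luminescence signal of 40% or more relative to plate controls, in a single-dose primary screen at 18.75 µM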
TROY signal inh – inhibitors of TROY-driven NF-kB signaling, primary screen, Q293 LMP1-TROYcd cells, NF-kB luciferase, uHTS | Q293 LMP1-TROYcd NF-kB luciferase reporter, 4 h | inhibition, % at 10 µM | hit rate 0.98% among 360,000 | AID 1347056, 2019;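 active = compounds whose plate-normalised and pattern-corrected inhibition of the luciferase reporter signal at the single screening dose is 50% or more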
CF NFkB inh – inhibitors of PAF-induced NF-kB signaling, primary screen, cell-based, GFP fluorescence, uHTS; KKLEB NF-kB-GFP reporter, GFP fluorescence overnight; inhibition, % at 5 µM; hit rate 0.86% among 360,000; AID 588850, 2011;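 active = at least 50% inhibition at 5 µM, scaled per plate between neutral and stimulator controls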;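 note: PAF is a Pseudomonas aeruginosa culture filtrate used as stimulus; plate controls were PAF-stimulated DMSO wells for no effect and unstimulated DMSO wells for full effect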
Starred values were filed as active, the others as inactive. Rows were chosen to be rich in hits. Some 4% of all compounds tested hit in one or more screens of this group.

O=C(Cn1nnc(-c2ccccc2)n1)N/N=C/c1cc([N+](=O)[O-])c(Cl)cc1Cl was read as KKLEB cytotox 6.8, Peg3 promoter 50.1*, TWEAK Fn14 block -57.1, HIF-2a inh 25.6, TROY signal inh -11.7 and CF NFkB inh -12.9.
For O=C1C(Cl)=C(NC(=O)c2ccccc2)C(=O)C(Cl)=C1NC(=O)c1ccccc1 the results were KKLEB cytotox 6.8, Peg3 promoter 103.0*, TWEAK Fn14 block 24.1, HIF-2a inh 72.0*, TROY signal inh 9.6 and CF NFkB inh 52.5*.
For COC1=CC(=O)C(O)=C(CCCCCCC/C=C/CCCCCCCC2=C(O)C(=O)C=C(OC)C2=O)C1=O the results were KKLEB cytotox -19.2, Peg3 promoter 18.3, TWEAK Fn14 block 85.0*, HIF-2a inh 15.1, TROY signal inh 61.5* and CF NFkB inh 49.7.
For Cc1cc(C)nc(N2N=C(c3ccccc3)CC2=O)n1 the results were KKLEB cytotox -4.6, Peg3 promoter -72.3, TWEAK Fn14 block -24.0, HIF-2a inh -17.7, TROY signal inh -9.6 and CF NFkB inh -14.7.
CC(C)(C)n1ncc2c(=O)n(CC(=O)NCc3ccccc3)cnc21 was read as KKLEB cytotox -9.3, Peg3 promoter -40.5, TWEAK Fn14 block 83.8*, HIF-2a inh -72.4, TROY signal inh 45.1 and CF NFkB inh -3.4.
`C/C=C(\C)C(=O)N1CCC(C(=O)c2ccccc2)CC1` gave KKLEB cytotox 5.9, Peg3 promoter -6.5, TWEAK Fn14 block -0.1, HIF-2a inh 12.4, TROY signal inh -5.5 and CF NFkB inh -3.5.
Screening Nc1ncnc2c(C3OC(CO)C(O)C3O)scc12 (stereo not drawn) returned KKLEB cytotox -15.0, Peg3 promoter 90.1*, TWEAK Fn14 block 100.1*, HIF-2a inh 49.6*, TROY signal inh 64.9* and CF NFkB inh 36.7.
Screening Cc1ccc(C(=O)NC2CCCCCCC2)c(Cl)c1 returned KKLEB cytotox -3.8, Peg3 promoter -41.0, TWEAK Fn14 block 74.7*, HIF-2a inh -29.8, TROY signal inh 40.5 and CF NFkB inh -9.7.
Screening COC(=O)c1c(NC(=O)Cc2ccccc2)sc2c1CCN(C(C)C)C2 returned KKLEB cytotox 19.5, Peg3 promoter 0.2, TWEAK Fn14 block -5.0, HIF-2a inh -31.2, TROY signal inh 0.3 and CF NFkB inh -17.9.
Screening Cc1nnnn1/C(=C\c1ccccc1)C(=O)OCC(=O)NC1CCCCC1 returned KKLEB cytotox -19.4, Peg3 promoter 75.8*, TWEAK Fn14 block 57.0*, HIF-2a inh 12.8, TROY signal inh 23.9 and CF NFkB inh 4.7.
For O=C(COC(=O)c1ccccn1)Nc1ccc2c(c1)OCCO2 the results were KKLEB cytotox -5.4, Peg3 promoter 11.4, TWEAK Fn14 block -7.6, HIF-2a inh -10.8, TROY signal inh -32.6 and CF NFkB inh -14.5.
Screening COc1ccccc1Cn1c(-c2ccco2)nc2nc3ccccc3nc21 returned KKLEB cytotox -7.4, Peg3 promoter -85.3, TWEAK Fn14 block 1.2, HIF-2a inh -141.1, TROY signal inh -20.1 and CF NFkB inh -0.6.
CC1=CN2C(c3cccc([N+](=O)[O-])c3)=NON(c3ccc(C)cn3)C2C=C1 (stereo not drawn) was read as KKLEB cytotox -28.3, Peg3 promoter 43.0, TWEAK Fn14 block -32.6, HIF-2a inh -20.4, TROY signal inh 60.0* and CF NFkB inh 12.5.
`CC(C)Cc1nnc(NC(=O)CC(=O)Nc2ccccc2C(=O)O)s1` gave KKLEB cytotox -1.0, Peg3 promoter 27.5, TWEAK Fn14 block 50.8*, HIF-2a inh 9.1, TROY signal inh -5.1 and CF NFkB inh -6.2.
For O=C(O)C1C(c2ccccc2)=C1c1ccc(Br)cc1 (stereo not drawn) the results were KKLEB cytotox -1.2, Peg3 promoter 2.6, TWEAK Fn14 block 6.0, HIF-2a inh -9.2, TROY signal inh -7.8 and CF NFkB inh 0.8.
For CN(C)c1ccc(/C=N\NC(=O)c2csnn2)cc1 the results were KKLEB cytotox 5.4, Peg3 promoter -115.8, TWEAK Fn14 block 71.3*, HIF-2a inh -48.0, TROY signal inh 19.1 and CF NFkB inh -10.4.
COc1ccccc1-c1noc(CCCC(=O)NC2CCCC2)n1 was read as KKLEB cytotox -3.4, Peg3 promoter -6.6, TWEAK Fn14 block 2.4, HIF-2a inh 15.1, TROY signal inh 12.1 and CF NFkB inh 3.4.
Screening CCCCCCN(C(=O)CCl)c1ccccc1 returned KKLEB cytotox -68.3*, Peg3 promoter 26.9, TWEAK Fn14 block 31.7, HIF-2a inh 18.3, TROY signal inh -5.3 and CF NFkB inh 84.9*.
Screening COc1ccc(/C=C/C(=O)c2ccc3c(c2)OCO3)cc1OC returned KKLEB cytotox -8.6, Peg3 promoter -23.7, TWEAK Fn14 block -26.5, HIF-2a inh -34.8, TROY signal inh -41.8 and CF NFkB inh -19.0.
CCn1c(SCC(=O)N/N=C(\C)c2ccco2)nnc1-c1ccccc1 was read as KKLEB cytotox 14.5, Peg3 promoter 5.8, TWEAK Fn14 block 1.4, HIF-2a inh 16.4, TROY signal inh -2.5 and CF NFkB inh -11.0.
CCOc1ccc(CCn2c(-c3ccco3)nc3ccccc3c2=O)cc1OCC was read as KKLEB cytotox -12.9, Peg3 promoter 53.7*, TWEAK Fn14 block 32.7, HIF-2a inh -59.2, TROY signal inh 4.0 and CF NFkB inh 9.2.
For COc1ccc(-c2cc(CNC(=O)CCl)on2)cc1 the results were KKLEB cytotox 5.1, Peg3 promoter -28.2, TWEAK Fn14 block 76.4*, HIF-2a inh 1.2 and CF NFkB inh -37.8.
CC12C=CC(=O)C=C1CCC1C2CCC2(C)C(C(=O)CO)CCC12 (stereo not drawn) was read as KKLEB cytotox -12.0, Peg3 promoter -3.6, TWEAK Fn14 block -1.4, HIF-2a inh 13.1, TROY signal inh 0.7 and CF NFkB inh 11.3.
`COc1ccc(NC(=O)N2CCCC(c3nc(-c4ccc(OC)cc4)no3)C2)cc1` (stereo not drawn) gave KKLEB cytotox -3.4, Peg3 promoter -121.7, TWEAK Fn14 block 36.3, HIF-2a inh -78.2, TROY signal inh 33.2 and CF NFkB inh -4.7.
